Measurements reported in PubChem BioAssay AID488969 (Vanderbilt High Throughput Screening Facility, 2010).
In all, about 110,000 compounds were measured (“z-score”: median about -0.1, highest 2% from about 2 on). Many of the other results were omitted from the sample, so the highest values are more common in it than they were. Activity calls are given as the source filed them.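 Rule for the calls: active = z-score in the third read window above 3 or below -3; inactive = the rest.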

Target: Metabotropic glutamate receptor 8 (Rattus norvegicus) (UniProt P70579)
Sequence (P70579 whole entry, looked up): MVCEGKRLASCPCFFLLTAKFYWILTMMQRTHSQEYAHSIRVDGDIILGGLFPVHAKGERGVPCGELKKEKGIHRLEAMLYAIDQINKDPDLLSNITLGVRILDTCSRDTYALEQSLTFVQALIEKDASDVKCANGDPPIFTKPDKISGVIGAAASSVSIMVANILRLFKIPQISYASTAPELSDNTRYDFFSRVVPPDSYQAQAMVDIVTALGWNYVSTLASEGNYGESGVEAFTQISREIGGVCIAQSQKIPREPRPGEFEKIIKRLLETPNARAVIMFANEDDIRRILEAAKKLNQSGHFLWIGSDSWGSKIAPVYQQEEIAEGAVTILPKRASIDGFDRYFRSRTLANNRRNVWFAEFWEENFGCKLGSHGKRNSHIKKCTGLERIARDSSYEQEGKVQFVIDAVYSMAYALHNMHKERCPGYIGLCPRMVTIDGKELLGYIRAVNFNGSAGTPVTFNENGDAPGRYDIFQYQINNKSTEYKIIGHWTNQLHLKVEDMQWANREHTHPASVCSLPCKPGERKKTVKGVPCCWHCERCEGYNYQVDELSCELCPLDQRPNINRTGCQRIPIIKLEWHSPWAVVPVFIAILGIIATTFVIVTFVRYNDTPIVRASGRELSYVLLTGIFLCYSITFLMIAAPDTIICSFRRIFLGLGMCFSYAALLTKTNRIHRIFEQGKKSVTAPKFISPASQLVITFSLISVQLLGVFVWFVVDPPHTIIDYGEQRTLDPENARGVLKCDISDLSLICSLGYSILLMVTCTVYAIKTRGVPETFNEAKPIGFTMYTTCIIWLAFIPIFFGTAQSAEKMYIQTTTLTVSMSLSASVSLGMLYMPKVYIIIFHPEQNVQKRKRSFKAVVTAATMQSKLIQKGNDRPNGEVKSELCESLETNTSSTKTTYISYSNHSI
Test: rat mGluR8 modulators via GIRK flux, primary screen, cell-based, thallium flux, HTS (AID 488969)
Conditions: HEK293 rat mGluR8, GIRK (G protein-gated inwardly rectifying potassium channel) thallium flux, FluoZin2; at 10 µM; stronger effect = higher value; submaximal glutamate (EC20) added with thallium

Row | Structure (SMILES) | z-score
1 | O=C(Cc1c(F)cccc1Cl)NCC1CCCO1 (configuration not stated) | 0.148
2 | O=C(OCC#CCSc1nnc(-c2ccncc2)o1)c1sc2ccccc2c1Cl | 2.87
3 | CCOC(=O)c1cnc2c(Cl)cccc2c1NCCN(C)C | 0.313
4 | C=CCn1c(SCC(=O)NCCC2=CCCCC2)nc2ccc(Cl)cc2c1=O | -0.151
5 | CCOc1ccc(-c2nnn(CC(=O)NCc3ccco3)n2)cc1OCC | 0.241
6 | O=C(CN1CCOCC1)Nc1ccc(Oc2ccccc2)cc1 | 1.91
7 | Cc1ccccc1N=C1NC(=O)CS1 | 0.516
8 | O=C(Nc1ccccc1)Nc1nnc(-c2ccccc2)o1 | -0.193
9 | O=C(Nc1ccc(Cl)cc1)N1CCCN(Cc2ccc(F)cc2)C1 | 2.53
10 | NC(=O)C1CCN(C(=O)COc2ccc3ccccc3c2)CC1 | 0.115
11 | CC(C)(C)C(=O)NC(=S)NNC(=O)c1sc2ccccc2c1Cl | 13.7 (active)
12 | CC(OC(=O)c1cc2sccc2n1C)C(=O)NCc1ccc2c(c1)OCO2 (configuration not stated) | -0.018
13 | COc1ccc2nc(NC3=NC(C(=O)Nc4ccc(C)cc4)CC(=O)N3)nc(C)c2c1 (configuration not stated) | -0.114
14 | CCCOc1ccc(N2C(=O)CC(N(CCc3ccc(OC)cc3)C(=O)c3cccc(F)c3)C2=O)cc1 (configuration not stated) | -0.214
15 | O=C(CCn1nc(-c2ccccc2)c2ccccc2c1=O)NCC1CCCO1 (configuration not stated) | -0.116
16 | Cc1ccc(C)c(C(=O)CN2C3=NCCCN3c3ccccc32)c1 | 0.0716
17 | CCC(=O)NC(=S)Nc1ccc(NC(=O)COc2ccc(Cl)c(C)c2)cc1 | -0.0852
18 | O=C(CSCCO)Nc1cccc(C(F)(F)F)c1 | 0.657
19 | CCn1c(NCc2ccco2)nc2c1c(=O)n(C)c(=O)n2C | 0.397

Row | Structure (SMILES) | z-score
20 | CCOc1ccc(C(C)=O)cc1COC(=O)C1=COCCO1 | -1.15
21 | CCCn1c(SC(C(=O)Nc2cc(C)ccc2OC)c2ccccc2)nc2ccccc2c1=O (configuration not stated) | 3.61 (active)
22 | COC(=O)CCC(=O)Nc1cccc(Cl)c1 | -0.0969
23 | Cc1ccc(NC(=O)N2CCC(C(N)=O)CC2)cc1 | 0.0373
24 | CCC(=O)N1CCN(c2ccccc2NC(=O)COc2ccccc2Cl)CC1 | -1.24
25 | COc1ccc(/C=C/C(=O)Nc2ccc(N3CCOCC3)cc2)cc1 | -0.219
26 | Cc1cc(C(=O)COc2ncnc3sccc23)c(C)n1C | 2.04
27 | S=C(Nc1ccc(Cl)cc1)c1sc(N2CCCCC2)nc1N1CCOCC1 | -0.435
28 | Cc1cc(NC(=O)c2cc3ccccc3oc2=O)no1 | 0.0723
29 | Cc1ccccc1C(=O)Oc1cccc(Nc2ncnc3ccccc23)c1 | -1.4
30 | COc1ccccc1NC(=O)Cc1c(F)cccc1Cl | -0.193
31 | O=C(Nc1cccc(NC(=O)c2cccs2)c1)c1ccco1 | -0.313
32 | CCC(=O)N/C(=N/c1nc(C)cc(C)n1)Nc1cccc(OC)c1 | 0.0375
33 | Cc1[nH]n(-c2ccccc2)c(=O)c1-c1cccc(Cl)c1 | 0.257
34 | Cc1ccc(NC(=S)c2nc3ccccc3[nH]2)cc1 | -1.02
35 | CNC(=S)Nc1cc(Cl)ccc1Oc1ccccc1 | 0.287
36 | Cc1cc(C)c2nc(NC(=O)c3cccc(S(=O)(=O)N4CCc5ccccc54)c3)sc2c1 | -0.315
37 | Cn1c(=O)c2c(nc(SCc3ccccc3)n2Cc2ccc(Cl)cc2)n(C)c1=O | -0.333
38 | CCOc1cc(C2NN=C(c3ccc(C)cc3)S2)ccc1O (configuration not stated) | 8.33 (active)

Row | Structure (SMILES) | z-score
39 | CNC(=O)CN1C(=O)CSc2ncccc21 | 0.227
40 | CCc1ccc(C(=O)CSC2=C(C#N)C(c3ccco3)C(C(C)=O)=C(C)N2)cc1 (configuration not stated) | -0.295
41 | COc1ccc(Nc2nc(C)cc(C)c2C#N)cc1OC | 6.74 (active)
42 | Fc1ccc(NC(=S)NN=C2CCCCCC2)cc1 | 12 (active)
43 | COc1ccccc1Nc1nc2nonc2nc1N1CCC(C)CC1 | -0.00241
44 | Cc1ccc(C)c(NC(=O)CCC(=O)NNC(=O)c2cccc([N+](=O)[O-])c2)c1 | 0.265
45 | CCCSc1cc(NCCOC(C)=O)c([N+](=O)[O-])c2nonc12 | 2.48
46 | CCOc1ccc(NC(=O)Nc2ccc3nccnc3c2)cc1 | -0.163
47 | CCS(=O)(=O)c1nc2ccccc2n1CC(=O)N1CCCCC1 | 0.849
48 | COC(=O)c1cc(=O)n(CCc2ccc(OC)cc2)c(=Nc2ccc(F)c(Cl)c2)s1 | 9.49 (active)
49 | O=C(CN1C(=O)c2ccccc2C1=O)NCCc1c[nH]c2ccccc12 | -0.164
50 | CCOCCN1CCN(c2c(CC)c(C)nc3cc(-c4cc(OC)cc(OC)c4)nn23)CC1 | -0.938
51 | CC1CCc2c(sc(NC(=O)CSc3ncnc4c3cnn4-c3ccccc3Cl)c2C#N)C1 (configuration not stated) | -0.899
52 | CCCC(C(=O)c1ccccc1)n1cncn1 (configuration not stated) | -0.313
53 | CCOC(=O)N1CCN(C(=O)N2CCOCC2)CC1 | 0.275
54 | Cc1ccc(S(=O)(=O)N(C)C)cc1NC(=O)COC(=O)CCC(=O)c1ccc(F)cc1 | -0.39
55 | CCC(=O)N1CCN(c2ccccc2NC(=O)COc2cc(C)ccc2C(C)C)CC1 | 0.696
56 | CCN(CC)C(=O)C(Sc1ccccc1)c1ccccc1 (configuration not stated) | 0.926
57 | O=C(NC1CC1)c1cc2c(s1)-c1ccccc1OC2 | -0.272
